Among all 48,000 compounds or so, about 13,000 (27%) showed an effect of 50% or more. Some of the results follow.
These compounds were tested on Wolbachia pipientis (assay: Anti-Wolbachia Cell-Based Screen). Details: 5 µM.
Assay type: functional
Set-up: scale not given: in the data most compounds retested in dose-response had high values

SMILES	Percent Effect
CCC(C)NC(=O)CN1CCOCC1 (stereo not drawn)	4.194%
O=C(c1cnccn1)N1CCC(Oc2ncccc2Cl)CC1	33.47%
O=C(NCC1CC1)C1=NOC2(CCN(Cc3ccc4c(c3)OCO4)C2)C1 (stereo not drawn)	-22.77%
COc1cccc(N2CCN(CCC(=O)NC3CCCCC3)CC2)c1	105.3%
Cc1ccnc(C2(C)CCCN2S(=O)(=O)c2cccnc2)n1 (stereo not drawn)	132.4%
COc1ccc(C)c2c1N(C(=O)c1ccc3nnc(C)n3c1)CCC2	-2.27%
CN1CCN(Cc2cnc3n2CCN(C(=O)c2ccccn2)C3)CC1	-0.6061%
CN(CC1=CCCN(CCc2ccccn2)C1)C(=O)c1ccco1	0.7414%
CCN(Cc1ccc(F)c(F)c1)Cc1nc2c(cnn2C)c(=O)[nH]1	128.6%
O=C1NCCCCC1NC(=O)C1(Oc2ccc(Cl)cc2)CCNCC1 (stereo not drawn)	4.291%
Cc1cnn(CCCNC(=O)NCCS(=O)(=O)Nc2ccccc2)c1	96.15%
COc1ccccc1CC(=O)NS(=O)(=O)c1ccc(C(N)=O)cc1	6.119%
COc1nc2c(cc1C(=O)N1CCCOC(CN3CCCC3)C1)CCC2 (stereo not drawn)	-1.335%
O=C(O)c1cccc(CC2CCN(c3ncc(F)cn3)CC2)c1	5.737%
O=C(CCOc1cccc(F)c1)N1CCCC1Cn1cccn1 (stereo not drawn)	124.8%
Cc1cnc(C(=O)NCC2CCOc3ccccc3C2)cn1 (stereo not drawn)	-13.56%
CNC(=O)C(CC(C)C)NC(=O)c1cccc(-c2nc(C)cs2)c1 (stereo not drawn)	8.267%
CCC[C@H]1CN(S(=O)(=O)c2cc(C)ccc2C)C[C@@H]1N	-30.29%
Cc1cccc(=O)n1CCC(=O)N(C)Cc1cccc2ncccc12	-4.376%
CCN(Cc1cccc(Cl)c1)Cn1nc(C)c2c(C)onc2c1=O	4.514%
CC(C)C(=O)N1CCCC12CCN(C(=O)c1ccno1)C2 (stereo not drawn)	-2.946%
CC1CN(C(=O)NCc2cccc(C#N)c2)CCN1CC(F)(F)F (stereo not drawn)	-8.516%
CC(C)c1nn(CC(=O)N2CCCC2)c(=O)c2c1cnn2C(C)(C)C	46.37%
CC(C)c1nn(C)c(N(C)C)c1CNCCC(=O)NC1CCCCC1	102.1%
CCn1cc(S(=O)(=O)NC(=O)CCc2c[nH]c3ccccc23)cn1	5.036%

SMILES	Percent Effect
CC(C)n1cnnc1CN(C)CC1CCOC1 (stereo not drawn)	-3.944%
CN1CCCN(C[C@@H]2CN(C(=O)CCc3cn[nH]c3)C[C@@H]2CO)CC1	1.74%
Cc1ccc2[nH]c(CN3CC[C@@H](N4CCN(C)CC4)[C@H](O)C3)c(C)c2c1	130.9%
Cc1nc[nH]c1CN1CCN(C(=O)CCC(F)(F)F)[C@H]2CS(=O)(=O)C[C@H]21	0%
CNS(=O)(=O)Cc1cccc(CNc2ccc(Cl)cn2)c1	7.116%
Fc1cccnc1N1CCC(NCc2cccc3cn[nH]c23)C1 (stereo not drawn)	4.996%
CCCN(CCO)C(=O)C1CCC(=O)N(Cc2ccc(Cl)cc2)C1 (stereo not drawn)	-2.566%
CCCn1ncc(C(=O)N(C)Cc2cc(C3CC3)[nH]n2)c1C	103.9%
O=C(O)C(F)(F)F.O=C(O)C(F)(F)F.c1cncc(COCC2CC[C@H]3[C@H](CCN3CC3CCOCC3)O2)c1 (stereo partly drawn)	-3.08%
O=C(O)C(F)(F)F.O=C([C@H]1C[C@@H]2CCN(c3cccc(F)c3)C[C@H]2O1)N1CCCC1	111.1%
Cc1nn2cc(CCNC(=O)c3cc(C(C)C)no3)nc2s1	-4.133%
COc1c(CNCc2cccc(Cn3ccnc3C)c2)c(C)nn1C.Cl	162.7%
Cn1cc(C(=O)N2CCCC(c3ncc[nH]3)C2)cn1 (stereo not drawn)	-9.118%
COc1c(C2CCCN2CC(=O)Nc2cc(C)no2)c(C)nn1C (stereo not drawn)	-8.496%
O=C(O)CNC(=O)Cc1csc(-c2ccccc2F)n1	127.8%
CCOCC(=O)N1C[C@@H](NC(C)=O)[C@H](c2ccc(OC)cc2)C1	0.296%
CC(=O)N(Cc1ncc(C)o1)C1CCN(CCNC2CCCCC2)C1 (stereo not drawn)	-4.891%
Cc1nnnn1-c1ccc(CC(=O)N2CCOCC(O)C2)cc1 (stereo not drawn)	-21.98%
CCn1ncnc1C(C)NC(=O)C1CCN(C2CCCCC2)CC1 (stereo not drawn)	-9.983%
CN(CC(F)(F)F)C(=O)C1CSCN1C(=O)OC(C)(C)C (stereo not drawn)	6.249%
COCC(=O)N1Cc2nccn2CC(Cn2ncccc2=O)C1 (stereo not drawn)	110.2%
O=C(NCc1cccnc1)NC1CCCN(c2ncccn2)C1 (stereo not drawn)	12.61%
O=C(NCCN1CCCC(CO)C1)c1ccc2scnc2c1 (stereo not drawn)	-0.5362%
Cc1cccc2[nH]c(C3CCN(C(=O)c4ccnn4C)CC3)nc12	1.136%
Cc1nc(CN2CCC(CNC(=O)C3CCOC3)CC2)oc1C (stereo not drawn)	-1.518%

SMILES	Percent Effect
CCCN1CCN(Cc2cccc(OC)c2)[C@H]2CS(=O)(=O)C[C@H]21	-4.68%
CN(C)C(=O)CN1C[C@H]2CCN(C(=O)c3ccccc3)CC[C@H]2S1(=O)=O	-0.2408%
CC(CCNC(=O)NCCc1ccncc1)c1ccccc1 (stereo not drawn)	4.177%
O=C(NC1CC1)c1cc(NC(=O)N2CCSCC2)ccc1Cl	-25.35%
CCSCCC(=O)N1CCc2[nH]nc(COc3ccccc3)c2C1	89.78%
CC(=O)N[C@@H]1CN(S(=O)(=O)Cc2ccccc2)C[C@H]1C(C)C	4.897%
CCC1=N[C@@]2(CC[C@@H]3CN(S(=O)(=O)CC)C[C@@H]32)C(=O)N1CCOC	-7.119%
CN1CCN(S(=O)(=O)N2CCCCC2CCc2ccc(O)cc2)CC1 (stereo not drawn)	-0.6049%
COCC(=O)N1CCn2c(CN3CCN(C)CC3)cnc2C1.O=C(O)C(F)(F)F.O=C(O)C(F)(F)F	-7.166%
COc1ccc(OC)c(CNCc2ccnc(N3CCOCC3)c2)c1	119.2%
CC(=O)N(C)c1nc(CN2CCOC(Cn3cccn3)C2)cs1 (stereo not drawn)	-26.66%
O=C(NCC1CCN(CCc2ccccc2)C1)c1c(F)cccc1F (stereo not drawn)	-12.95%
Nc1nccnc1C(=O)N1CCN(CCOc2ccccc2)CC1	-15.87%
O=C(CN1CCSC2(CCCCC2)C1)NCC(F)(F)F	-26.69%
Cc1nnc(-c2cccc(C#N)c2)n1C1CCN(C(C)C)C1=O (stereo not drawn)	107.2%
CCC1c2ccsc2CCN1C(=O)NCc1ccccn1 (stereo not drawn)	11.42%
Cn1cc(Cl)c(CN2CCn3nc(C(=O)N4CCCC4)cc3C2)n1	-5.174%
CC(C)Nc1nc2c(c(NC3CC3)n1)CN(C(=O)Cc1ccsc1)CC2	-13.92%
CS(=O)(=O)Cc1cccc(C(=O)N2CCCC(n3cccn3)C2)c1 (stereo not drawn)	7.401%
Cc1ccc(OCC2CCCN(c3cc(C(N)=O)ccn3)C2)cc1 (stereo not drawn)	0.1163%
CS(=O)(=O)Cc1ccccc1NCc1cc(Cl)ccc1Cl	3.453%
O=C(CCn1cncn1)Nc1ccc(F)cc1OCC1CC1	-2.529%
CC(=O)N(Cc1ncc(C)o1)C1CCN(Cc2ccccc2C#N)C1 (stereo not drawn)	110%
Cc1ccc(C(=O)N2CCOC(c3nc(-c4ncccn4)no3)C2)cc1 (stereo not drawn)	94.58%
COc1cc(F)c(CN2CC[C@@](O)(C3CC3)[C@H](C)C2)cc1OC	9.055%

SMILES	Percent Effect
Cc1nsc(NCCNS(=O)(=O)c2cccc(Cl)c2)n1	1.185%
Cc1ccc(C(=O)NC2CCCN(C)C2)c(=O)[nH]1 (stereo not drawn)	91.25%
CCc1nc2c(NCC3COc4cc(OC)ccc4C3)ncnc2o1 (stereo not drawn)	-96.33%
O=C(CCCn1cncn1)NC1(c2ccc(Cl)cc2)CCC1	-16.99%
COCCN1CCC2(C1)c1ccccc1S(=O)(=O)N2C.O=C(O)C(F)(F)F (stereo not drawn)	90.85%
c1cnc(NCc2noc3c2CN(c2cnccn2)CC3)nc1	99.25%
CN(C)C(=O)c1nc(CN2CC(c3ccccc3)CC2=O)no1 (stereo not drawn)	7.307%
Cn1cnc2c1CCN(Cc1noc(-c3ccccc3)n1)C2	2.267%
Cc1[nH]ncc1C(=O)N1CCOC(c2cccs2)C1 (stereo not drawn)	6.058%
CN1C[C@@H](C(=O)N2CCCOCC2)[C@@]2(CCc3ccccc3C(=O)N2)C1	-5.089%
CC(C)CCC(=O)N1CCC(c2nnc(CN(C)CCO)n2C)CC1	-15.68%
CCNC(=O)C1(Cc2cc(-c3ccccc3)no2)CCCN(C(C)C)C1 (stereo not drawn)	86.79%
CSc1nc(C2CC2)nc(C)c1C(=O)NCc1cc(C)on1	-0.6929%
CNC(=O)c1cc(OC)c(OC)cc1N(C)S(C)(=O)=O	-22.7%
CNc1nc(C(=O)N2CCN(c3cc(C)nc(C)c3)CC2)cs1	104.9%
O=C(CNCCn1cccn1)NCC1(c2ccccc2)CCC1	123.8%
COc1c(CNCc2ccccc2Cn2ccnc2)c(C)nn1C	97.96%
CS(=O)(=O)NC1CCN(C(=O)CCC2CCCO2)CC1 (stereo not drawn)	10.42%
Cc1c[nH]cc1C(=O)N1CCN(CCc2cccs2)CC1	-2.994%
Cc1cc(NC(=O)C2CCCN(C(=O)NCC(C)C)C2)ccn1 (stereo not drawn)	89.55%
CCC(=O)Nc1cccc(OCC(=O)N(C)Cc2ccon2)c1	-42.8%
Cc1[nH]nc2ncc(C(=O)N3CCN(CC(O)C(C)(C)C)CC3)cc12 (stereo not drawn)	-16.51%
CCN(C)S(=O)(=O)N1CCCC(c2cccc(C(=O)O)c2)C1 (stereo not drawn)	10.58%

Source: ChEMBL document CHEMBL3988442, “University of Dundee, Small-Polar-MMV Screening Library” (2021)
